The results in this text go back to PubChem BioAssay (NCI).

What all share (assay): NCI-60 one-dose screen, 48 h (100 = growth as untreated, 0 = no growth, -100 = all killed)
In test [1] the test system is SK-MEL-2 melanoma. Particulars: 10 µM unless noted.
Test [2] relates to EKVX NSCLC. Particulars: 10 µM unless noted.
The test system of test [3] is SN12C renal. Particulars: 10 µM unless noted.
In test [4] the test system is UO-31 renal. Particulars: 10 µM unless noted.
Test [5] concerns TK-10 renal. Particulars: 10 µM unless noted.
For test [6], the system named is ACHN renal. The settings on record: 10 µM unless noted.
Test [7] deals with CAKI-1 renal. The settings on record: 10 µM unless noted.
Test [8] concerns A498 renal. The settings on record: 10 µM unless noted.
In test [9] the test system is CCRF-CEM leukemia. The settings on record: 10 µM unless noted.
Test [10] relates to MOLT-4 leukemia. Particulars: 10 µM unless noted.
Test [11] concerns SR leukemia. Particulars: 10 µM unless noted.
Test [12] relates to RPMI-8226 leukemia. Particulars: 10 µM unless noted.
Test [13] has as its system OVCAR-8 ovarian. The settings on record: 10 µM unless noted.
Test [14] has as its system OVCAR-5 ovarian. The settings on record: 10 µM unless noted.
Test [15] deals with OVCAR-4 ovarian. The settings on record: 10 µM.
For test [16], the system named is SK-OV-3 ovarian. The settings on record: 10 µM unless noted.
Test [17] concerns IGROV1 ovarian. Particulars: 10 µM unless noted.
The subject of test [18] is OVCAR-3 ovarian. Particulars: 10 µM unless noted.
Test [19] concerns HS 578T breast. The settings on record: 10 µM unless noted.
For test [20], the system named is NCI/ADR-RES ovarian. The settings on record: 10 µM unless noted.

Structures are written as SMILES. The panel holds about 83,000 compounds, 20% with a hit somewhere; the sample as a whole holds those more often.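 Cells were grown in 96-well plates and exposed to the test compound at a single concentration for 48 hours; results are reported as percent growth, with values below 10 considered active.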 A number with no mark means an inactive call. The source made the active and inactive calls.

Regarding `O=C1COCCN1c1ccc(NCc2cn(Cc3ccccc3)c3ccccc23)cc1`, the growth in test [1] was 97.6%; in test [2] it was 94.4%; in test [3], 96.2%; in test [4], 63%; in test [5], 12.3%; in [6] it was 101%. Further, the growth in test [7] was -9.69% (active); in test [8], -88.4% (active); in [9], 96.4%; in [10], 102%; in test [11], 58.3%; in [12], 86.8%. In addition, the growth is 93.7% in test [13]; -23.8% (active) in test [14]; 62.6% in [15]; 34.3% in [16]; 15.5% in [17]; 80.9% in test [18]. Also, the growth in [19] was 89.4%; in test [20], 101%.

As for `COc1ccc(/C=C(/C(=O)c2ccc(Cl)cc2)C(=O)C(F)(F)F)cc1`, the growth in [1] was 86.4%; in test [2], 92.5%; in test [3], 98%; in test [4] it was 78.6%; in [5], 75.3%; in test [6], 110%. The growth in test [7] was 94.3%; in test [8], 82.4%; in test [9], 89.7%; in [10], 85.8%; in [11], 76.2%; in test [12] it was 90.2%. The growth was 102% in test [13]; 103% in test [14]; 96.3% in test [15]; 100% in test [16]; 96% in [17]; 98.7% in [18]. Further, the growth was 96.2% in test [19] and 95.8% in [20].

In the case of `CCN=Cc1c(O)c(O)c(C(C)C)c2cc(C)c(-c3c(C)cc4c(C(C)C)c(O)c(O)c(C=NCC)c4c3O)c(O)c12`, the growth in [1] was 51.4%; in [2], 30.5%; in test [3], 54.9%; in [4], 39.2%; in test [5], 43.5%; in test [6] it was 24.4%. Further, the growth was 73.3% in test [7]; 69.5% in [8]; 20.1% in test [9]; 32.8% in [10]; 27% in test [11]; 34.8% in [12]. The growth in [13] was 39.2%; in test [14], 63.4%; in test [15], 31.7%; in test [16], 63.4%; in test [17] it was 46.8%; in test [18], 32.5%. The growth is 57.8% in test [19] and 47.9% in test [20].

As for `O=C1COCCN1c1ccc(NCc2cn(Cc3cccc4ccccc34)c3ccccc23)cc1`, the growth in test [1] was 93.4%; in test [2], 96.6%; in [3] it was 92.6%; in test [4] it was 58%; in [5], 44.4%; in test [6], 91.4%. In addition, the growth was 7.53% (active) in test [7]; -39.1% (active) in [8]; 96.9% in test [9]; 92% in [10]; 74.5% in test [11]; 82.1% in test [12]. Further, the growth in test [13] was 83.4%; in [14] it was 41.7%; in test [15], 69.8%; in test [16], 62%; in test [17], 27.2%; in [18], 87.9%. The growth in test [19] is 84.3%; in test [20], 78.2%.

`COc1ccc(/C=C(/C2=NCCN2)n2ccc3ccccc32)cc1`: the growth in test [1] was 99.5%; in test [2], 88.5%; in test [3] it was 88.9%; in [4], 52.9%; in test [5] it was 85.8%; in [6], 82.9%. Moreover, the growth in [7] is 69.7%; in test [8] it was 89%; in test [9], 86.2%; in test [10], 93.2%; in [11], 79.5%; in test [12] it was 93.1%. Also, the growth was 97.1% in test [13]; 90% in [14]; 94.8% in [15]; 97.1% in test [16]; 82.8% in [17]; 97.9% in test [18]. Besides, the growth was 84.4% in test [19] and 93% in [20].

As for `O=C(N[C@@H]1CCCc2ccccc21)[C@H](CCC(=O)N1CCN(C2CCCCC2)CC1)N1C(=O)[C@@H](N2C(=O)OC[C@@H]2c2ccccc2)[C@H]1/C=C/c1ccccc1`, the growth in test [1] is 20.6%; in test [2], 51.2%; in [3], 25.4%; in test [4], 21%; in [5], 47%; in [6], 36.4%. The growth was 37.9% in test [7]; 31.8% in [8]; 22.8% in test [9]; -1.99% (active) in test [10]; -25.1% (active) in test [11]; -13.9% (active) in test [12]. In addition, the growth in test [13] is 54.4%; in test [14], 93.5%; in test [15], 36.8%; in test [16], 70.6%; in [17], 49.3%; in test [18], 32.5%. Besides, the values for the growth in test [19] and in test [20] were 48.1% and 33.3%, respectively.

As for `Cc1cc(C)c(-c2cc(O)c(-c3c(C)cc(C)cc3C)cc2O)c(C)c1`, the growth in [1] was 66%; in test [2], 53.9%; in test [3], 65.5%; in [4], 62.1%; in [5], 56.3%; in test [6] it was 38.3%. The growth in [7] was 40.4%; in test [8], 5.72% (active); in test [9], 18.5%; in [10] it was 47.9%; in test [11] it was 19.9%; in test [12] it was 42.3%. For the same compound, the growth in test [13] was 49.4%; in test [14] it was 50.7%; in [15], 58.9%; in test [16], 4.25% (active); in [17], 70.3%; in [18], -25.7% (active). Moreover, the growth in test [19] is 11.9%; in test [20], 57.9%.

In the case of `CC1Cc2ccc(OCCN(C)C)cc2C1=O` (stereo not given), the growth in test [1] is 91.9%; in test [2], 109%; in test [3] it was 101%; in test [4] it was 88.1%; in test [5], 84.6%; in test [6], 106%. The growth was 98% in [7]; 91.2% in test [8]; 103% in test [9]; 102% in test [10]; 101% in test [11]; 88.4% in [12]. The growth in test [13] was 101%; in [14], 105%; in [15], 110%; in [16], 97.8%; in [17], 106%; in [18], 110%. The growth is 97.3% in [19] and 107% in test [20].
